# Rows were chosen to be rich in hits. Some 1.4% of all compounds tested hit in one or more screens of this group.
# KCNH2 3.1 inh: blocks the human KCNH2 3.1 channel isoform. 340,000 compounds, 0.95% hits. activity change, % (tested at about 1.8 µM). U2OS KCNH2 3.1, thallium flux FluxOr; stronger effect = lower value;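 active = maximum activity change below -70%; inconclusive = maximum activity change from -70% to -50%; inactive = maximum activity change above -50%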;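 note: thallium influx rate constant from kinetic fluorescence after stimulation buffer; % is set by controls: 0 for no effect and ±100 for the full control effect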
#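 Normalized rate constant (relative to positive and negative DMSO controls) derived from a 2 min kinetic fluorescence read after stimulation; U2OS cells expressing the 3.1 isoform via virus at 1.77 x 10^8 /mL.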
# hERG WT inh: blocks the wildtype human KCNH2 potassium channel; U2OS, BacMam KCNH2, thallium flux FluxOr; stronger effect = lower value; activity change, % at 1.84 µM; Q12809; 340,000 compounds, 0.37% hits;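 active = maximum activity change below -70%; inconclusive = maximum activity change between -70% and -50%; inactive = maximum activity change above -50%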; note: % is set by controls: 0 for no effect and ±100 for the full control effect
#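 U2OS cells were transduced with wild-type KCNH2 virus (2.03 x 10^8 / mL) for 4 h at room temperature, then cultured overnight at 37 C. Thallium flux was read with FluxOr dye. Rate constants were normalized to DMSO controls.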
# CCT modulator: cytosolic chaperonin activity modulation | purified chaperonin ATPase assay, HTRF ADP detection, 30 min | activity change, % (concentration not given with the values), hits read low | 360,000 compounds, 0.3% hits | AID 651819; in the data active = activity change below about -30%; note: % is set by controls: 0 for no effect and ±100 for the full control effect
#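 TRiC at 40 or 20 nM final (batch-dependent) in 30 mM Tris pH 7.4, 100 mM KCl, 5 mM MgCl2, 1 mM DTT, with compound at single 76 uM and 10 uM ATP, 30 min at 37 deg C. ADP detected by HTRF Transcreener, 665/615 ratio.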
# Rango complex inh: prevents formation of the Rango-importin beta complex. Rango CFP/YFP FRET sensor + importin beta, 45 min. Potency, µM (doses to about 92.2 µM), without a hit: at the highest dose inhibition of complex formation. 340,000 compounds, 0.031% hits. AID 540263. Q14974;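 note: potency is the fitted concentration of half-maximal effect; 0% = DMSO wells and 100% = buffer wells lacking importin beta; nearly all actives have a fitted effect of over 15% in size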
# Target sequence (Q14974 whole entry, looked up): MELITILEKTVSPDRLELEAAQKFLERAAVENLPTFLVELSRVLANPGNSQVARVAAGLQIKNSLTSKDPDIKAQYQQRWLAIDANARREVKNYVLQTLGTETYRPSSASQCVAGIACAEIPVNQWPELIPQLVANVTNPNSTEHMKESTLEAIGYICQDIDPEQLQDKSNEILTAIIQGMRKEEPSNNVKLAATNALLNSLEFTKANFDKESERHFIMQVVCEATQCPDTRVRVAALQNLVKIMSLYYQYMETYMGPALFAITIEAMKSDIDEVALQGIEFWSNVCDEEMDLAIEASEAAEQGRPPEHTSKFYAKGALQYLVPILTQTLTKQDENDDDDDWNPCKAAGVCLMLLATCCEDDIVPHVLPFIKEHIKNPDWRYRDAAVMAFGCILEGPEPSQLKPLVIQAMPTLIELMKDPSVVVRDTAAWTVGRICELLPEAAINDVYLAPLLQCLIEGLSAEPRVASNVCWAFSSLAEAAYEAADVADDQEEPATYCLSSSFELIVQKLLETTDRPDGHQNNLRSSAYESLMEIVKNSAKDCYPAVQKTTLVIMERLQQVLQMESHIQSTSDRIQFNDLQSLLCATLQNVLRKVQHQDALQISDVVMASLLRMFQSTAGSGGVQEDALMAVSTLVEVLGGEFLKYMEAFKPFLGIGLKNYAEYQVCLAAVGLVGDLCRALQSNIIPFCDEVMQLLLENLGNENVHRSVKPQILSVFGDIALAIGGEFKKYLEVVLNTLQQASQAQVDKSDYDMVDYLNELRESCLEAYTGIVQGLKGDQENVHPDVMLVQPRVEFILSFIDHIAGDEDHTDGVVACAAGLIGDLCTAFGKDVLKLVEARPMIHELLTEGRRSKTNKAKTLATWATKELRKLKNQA
#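 Inhibition scored from the CFP 486 nm/YFP 530 nm FRET ratio 45 min after adding 0.125 microM importin beta to 50 nM Rango biosensor preincubated 5 min with compound (room temperature, PBS with DTT, Tween-20, BSA). No-importin wells as positive control.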
# MmCpn inh: inhibitors of Methanococcus maripaludis chaperonin TRiC (MmCpn); purified Mm-Cpn ATPase, ADP Transcreener TR-FRET; Potency, µM (titrated, usually from 76.9 µM), for the others: at the top dose activity, negative = inhibition, usual class: inhibitors; 330,000 compounds, 0.031% hits; AID 504842; active = well fitted inhibition curve with a large enough effect; inconclusive = small, poorly fitted or top-dose-only effect; note: potency is the fitted concentration of half-maximal effect; % is set by controls: 0 for no effect and ±100 for the full control effect; nearly all actives have a fitted effect of over 80% in size
#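 Compound-treated chaperonin, 25 nM final, turns over 10 uM ATP at 37°C for 30 min following a 10 min preincubation; ADP generated competes with ADP-d2 for Eu-cryptate antibody, lowering FRET.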
# Rango release inh: prevents RanGTP from dissociating the Rango-importin beta complex; O95149+P62826; Biochemical FRET Rango-importin beta, RanGTP-induced dissociation; Potency, µM (highest dose often 46.1 µM), for inactives: top-dose activity change, negative = inhibition; 340,000 compounds, 0.071% hits; note: potency is the fitted concentration of half-maximal effect; % of control where 0% means no effect; nearly all actives have a fitted effect of over 45% in size
#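 Rango (0.1 uM)–importin beta (0.25 uM) complex; RanGTP-RCC1 trigger; 45 min RT; CFP/YFP FRET read.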
# Active calls of the source: *; ? = inconclusive; . = no result shown; + = active, no number. Unless noted, calls come from the whole dose curve.
SMILES,KCNH2 3.1 inh,hERG WT inh,CCT modulator,Rango complex inh,MmCpn inh,Rango release inh
CCCN(C(=O)Cn1ncc2c(=O)oc3ccccc3c21)c1cccc(C)c1,3,4,1,1%,.,-8%
Cc1ccc(-n2nnnc2/C=C\Nc2cc(C)on2)cc1,-7,-9,1,0%,0%,-1%
O=C1/C(=C/c2cccs2)Sc2ccccc21,7,-19,2,?,0%,18µM*
COC(=O)c1[nH]c2ccccc2c1NC(=O)CN1CCN(C/C=C/c2ccccc2)CC1,-96*,-94*,-4,2%,-4%,10%
Cc1nn(CCCC(=O)N2CCN(c3ccc(F)cc3)CC2)c(C)c1[N+](=O)[O-],-14,6,-2,-5%,1%,1%
CC(=O)Nc1c(Cl)cc(Cl)c2c1Cc1cc(Cl)ccc1-2,-1,-1,-48*,6%,.,1%
CCOC(=O)c1ccc(NC(=O)CNNC(=O)COc2ccccc2C)cc1,14,3,2,1%,-1%,1%
CC(=O)c1sc2ccccc2c1OC(=O)c1ccco1,2,-17,-2,?,-8%,26µM*
Cc1ccn2c(Cc3ccccc3)c(-c3ccc(Br)cc3)nc2c1,-74*,-18,1,.,.,.
CCOC(=O)c1ccc(N2C(=O)CC(N3CCN(C/C=C/c4ccccc4)CC3)C2=O)cc1 (centres undefined),-101*,-84*,2,8%,-3%,0%
CCN(CC)C(=O)[C@H]1CC(CC(=O)NCc2ccc(OC)c(OC)c2)C(=O)N2CCc3c([nH]c4ccc(OC)cc34)[C@]12C (some centres undefined),-3,8,0,-3%,-1%,-9%
Fc1c(CSC(=S)N2CCOCC2)cccc1CSC(=S)N1CCOCC1,-196*,-152*,-1,-2%,-3%,13%
CCc1ccccc1NC(=O)Cn1nc(C(F)(F)F)cc1C1CC1,-78*,-5,0,-5%,1%,1%
Cc1ccc(C(=O)NCC(=O)OCCOc2ccccc2Cl)cc1,1,9,1,-4%,4%,-3%
O=C(CN1CCN(S(=O)(=O)c2ccc(F)cc2)CC1)Nc1ccccc1C(=O)NC1CC1,-38,-2,5,-1%,0%,8%
Cc1ccc(C)c(S(=O)(=O)N2CCN(C(=O)Cc3c(F)cccc3Cl)CC2)c1,-78*,1,0,1%,-1%,-11%
Cc1ccc(NC(=O)CSc2nnc(-c3n[nH]c4ccccc34)n2-c2ccccc2)c(C)c1,12,4,1,-4%,-2%,-4%
Cc1ccnc(NC(=O)CCC(=O)N(CC(=O)NC(C)(C)C)c2ccc(F)c(Cl)c2)c1,-87*,-3,-3,0%,2%,2%
CCC(=O)NCCn1ccc2ccccc21,-5,-140*,0,3%,-1%,-14%
CCn1cc(CN2CCC(C(=O)Nc3cccc(-c4cccc(F)c4)c3)CC2)cn1,-46,30,-3,2%,2%,-1%
c1ccc(-n2nnnc2Sc2n[nH]c(-c3ccncc3)n2)cc1,-189*,-200*,-2,2%,0%,1%
CC1CCCN(CCCNC(=O)c2nn(C)c3c2CS(=O)(=O)c2ccccc2-3)C1 (centres undefined),4,16,-76*,-1%,-2%,6%
COc1cc(C(O)CO)ccc1OS(=O)(=O)O (centres undefined),-6,2,0,0%,-1%,-3%
O=C1Nc2ccccc2S/C1=C/c1cccs1,5,-4,-1,?,-2%,?
Clc1ccc(CN2CCC(c3nc4ccc(Cl)cc4[nH]3)CC2)cc1,-97*,-96*,-1,0%,1%,0%
SMILES,KCNH2 3.1 inh,hERG WT inh,CCT modulator,Rango complex inh,MmCpn inh,Rango release inh
CCOC(=O)C1CCN(C(=O)c2c(-c3ccccc3)noc2C)CC1,-75*,3,-7,?,-3%,18%
Fc1ccc(N2CCN(C3=Nc4cccc5cccc3c45)CC2)cc1,-80*,+,3,14%,2%,3%
CS(=O)(=O)N(CC(=O)NCCSC1CCCCC1)c1cccc(F)c1,-9,-5,-2,4%,0%,22%
Cc1ccnc(NS(=O)(=O)c2ccc(NC(=O)c3cccc(Cl)c3)cc2)n1,1,10,-1,.,.,.
COc1ccc(CN2CCN(CC(=O)Nc3ccccc3C(=O)NC3CC3)CC2)cc1F,-104*,-93*,-3,9%,-1%,13%
OCCNc1nc(Nc2cc(Cl)ccc2OC2CCCC2)nc(N2CCCC2)n1,.,.,.,0%,.,5%
Fc1ccc(C2=NN(c3ccccc3)C(c3ccco3)C2)cc1 (centres undefined),-10,-4,-2,?,-4%,-19%
CCOC(=O)/C(C#N)=C/Nc1ccsc1C(=O)OC,9,-6,-49*,1%,1%,12%
CN1C[C@@H]2C(c3ccc(C(F)(F)F)cc3)C3(c4cccnc4)CC2(C3)[C@H]1c1ccccc1 (some centres undefined),-85*,-8,-1,1%,0%,1%
COc1ccc(S(=O)(=O)N(C)C[C@H]2Oc3ccc(NC(=O)C4CC4)cc3C(=O)N([C@H](C)CO)C[C@@H]2C)cc1,-4,2,-1,1%,-1%,-10%
COc1ccc(NC(=O)CSCc2cc(=O)n3c(C)csc3n2)cc1,0,2,2,3%,2%,8%
CCOc1ccccc1NC(=O)c1ccc(OCC)c([N+](=O)[O-])c1,-19,2,-8,0%,1%,-11%
COc1cccc(Nc2nc(CN3CCOCC3)nc3sc4c(c23)CCCC4)c1,-6,-134*,-1,4%,2%,2%
Cc1cccc(CNC(=O)c2sc(=O)n(Cc3ccc(S(C)(=O)=O)cc3)c2C)c1,.,.,1,.,.,.
COc1ccc2c(c1)[C@H]1[C@H](CO2)[C@H](c2ccccc2)[C@]2(C)C(=O)N(Cc3ccc(C)cc3)CC(=O)N12,-20,-5,-2,0%,0%,-5%
COc1ccc(-c2c(-c3ccccc3OC)sc3ccccc23)cc1,-12,3,-2,-10%,14µM*,-16%
Clc1ccc(CSc2nnc(-c3ccncc3)s2)cc1,22,-1,2,-1%,1%,1%
O=C(NCc1ccccn1)c1ccccc1OCc1ccc(F)cc1,-101*,0,-2,2%,1%,2%
CCC1Nc2ncnc(N3CCN(c4ccccc4)CC3)c2N(Cc2ccc(Br)cc2)C1=O (centres undefined),-88*,6,1,-4%,-5%,8%
